Measurements taken from PubChem BioAssay (NCI).
The panel holds about 83,000 compounds, 20% with a hit somewhere; the sample as a whole holds those more often.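 Percent growth is the endpoint: 0 to 100 indicates growth inhibition (40 means 60% inhibition), 0 means no net growth, and negative values indicate cell death.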 Unmarked numbers belong to inactive results. Activity calls are given as the source filed them. How the source made its calls: active means growth percent below 10; inactive means the rest.

These compounds were tested on BT-549 breast (assay: NCI-60 one-dose screen, 48 h (100 = growth as untreated, 0 = no growth, -100 = all killed)). Details: 10 µM unless noted.

| Structure (SMILES) | growth |
| --- | --- |
| COc1cccc2cc(-c3cc4ccccc4[nH]3)/c(=N\NC(=O)c3ccc(Cl)cc3)oc12 | 58.3% |
| C=CC(=O)N1CCC=C(c2cc3c(N[C@H](C)c4ccccc4)ncnc3[nH]2)C1 | 89.8% |
| O=C(CSc1nc2ccccc2c(=O)n1-c1ccccc1)Nc1cccc(C(=O)/C=C/c2ccccc2)c1 | 112% |
| c1cn2c(ccc3nc(-c4cn[nH]c4)c4c(c32)CCCC4)n1 | 53.1% |
| O=S(=O)(NCCCNc1nccc(-n2cnc3ccccc32)n1)c1ccc(C(F)(F)F)cc1 | 88.2% |
| COc1ccc(-c2cc(-c3ccc(Cl)cc3)c(C#N)c(=O)n2Cc2ccc(C(=O)O)cc2)cc1 | 62.8% |
| COc1cc2c(cc1OC)C(Sc1ccc(C)cc1)c1c(nc(N)c(C#N)c1N)O2 (stereo not given) | 35% |
| CCc1nn2c(C)cc(C)nc2c1Cc1ccc(/C=C/CN2CCN(CCOCCOCCN3CCN(C/C=C/c4ccc(Cc5c(CC)nn6c(C)cc(C)nc56)cc4)CC3)CC2)cc1 | 79.7% |
| Cc1noc(C)c1CSc1nc2ccccc2n1-c1ccccc1 | 87.5% |
| COc1cccc2c1CN(C(=O)c1ccc(O)c(C(=O)N3Cc4ccc(OCCC[P+](c5ccccc5)(c5ccccc5)c5ccccc5)cc4C3)c1)C2 | 65.9% |
| COc1ccc2c(c1)Oc1nc(N)c(C#N)c(N)c1C2Sc1ccc(C)cc1 (stereo not given) | 68.4% |
| Nc1nc(-c2cccc([N+](=O)[O-])c2)c(N=Nc2cccc([N+](=O)[O-])c2)s1 | -41.4% (active) |
| Fc1ccc(-c2cc3nc(C(Cl)Cl)nc(-c4ccco4)n3n2)cc1 | 82.4% |
| CCN1CCN(Cc2ccc(C(=O)Nc3ccc(C)c(Oc4ccc(-c5[nH]nc6ncnc(N)c56)cc4)c3)cc2C(F)(F)F)CC1 | 109% |
| Cc1ccc(-n2cc(/C=C/C(=O)c3ccc(O)cc3)c(-c3ccc(S(C)(=O)=O)cc3)n2)cc1 | 70.9% |
| CCCn1cnc2c(c1=N)C(c1ccc(OC)cc1)c1sc3c(CC)cccc3c1O2 (stereo not given) | 33.3% |
| Cc1ccc(NC(=O)c2ccc(CN3CCN(C)CC3)cc2)cc1Oc1ccc(-c2[nH]nc3ncnc(N)c23)cc1 | 93% |
| CC(=O)c1nnn(-c2c(C(=O)n3nc(C)cc3C)sc(=S)n2-c2ccccc2)c1C | 92.2% |
| O=S(=O)(NCCNc1nccc(-n2cnc3ccccc32)n1)c1ccc(C(F)(F)F)cc1 | 53.1% |
| NC(N)=Nc1ccc(Oc2cccc(Nc3cccc(C(F)(F)F)c3)c2)cn1 | 61.2% |
| Nc1nc(-c2cccc([N+](=O)[O-])c2)c(N=Nc2ccc(Br)cc2)s1 | -29.6% (active) |
| COc1cccc(C(=O)Nc2cccc(C#Cc3cccc4[nH]nc(N)c34)c2)c1 | 121% |
| CC1(C)[C@@H](O)CC[C@]2(C)[C@H]3CC[C@@H]4[C@H]5[C@H](C(=O)/C=C\c6ccncc6)CC[C@]5(O)CC[C@@]4(C)[C@]3(C)CC[C@@H]12 | 68.2% |
| N#Cc1cccc(CN2CCc3ncn(Cc4ccc(Cl)cc4)c(=O)c3C2)c1 | 29.7% |
| CCNC(=O)N1CCc2cc(OC)c(OCCc3ccc(OC)cc3)cc2C1c1ccc([N+](=O)[O-])cc1C (stereo not given) | 20.1% |
